# Data as given in PubChem BioAssay (NCATS).
# A number with no mark means an inactive call. Inconclusive results are not listed. Where a call stands in place of a potency, no number is given. Activity calls are given as the source filed them. Calls come from the whole dose curve; as a rule, active = well fitted curve in the direction sought with a large enough effect; inconclusive = small, poorly fitted or top-dose-only effect, or another doubt; inactive = no such curve, though single readings can be large; an effect the other way counts as inactive or inconclusive.
# What was measured:
# [1] = target: Glutathione peroxidase 1 (Homo sapiens) (UniProt P07203); experiment: Primary qHTS Assay for Inhibitors of Recombinant Selenoprotein Glutathione Peroxidase 1 (GPX1) (AID 1845191); note: nearly all actives have a fitted effect of over 65% in size
# Sequence of Glutathione peroxidase 1 (Homo sapiens) (P07203 whole entry, looked up): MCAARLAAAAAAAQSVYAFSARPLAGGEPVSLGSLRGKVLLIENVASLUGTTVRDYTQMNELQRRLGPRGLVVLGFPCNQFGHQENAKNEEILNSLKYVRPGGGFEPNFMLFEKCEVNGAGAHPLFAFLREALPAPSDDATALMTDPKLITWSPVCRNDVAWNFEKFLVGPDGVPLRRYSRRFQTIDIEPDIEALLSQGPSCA
# In short: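 GPX1 10 nM, GR 100 nM, GSH 1 mM, NADPH 0.5 mM, CHP 0.5 mM (final). 30-min cpd preincubation, RT. Ex340/Em450 read t=0, t=15 min.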
# [2] = target: Phospholipid hydroperoxide glutathione peroxidase GPX4 (Homo sapiens) (UniProt P36969); experiment: Primary qHTS Assay for Inhibitors of Recombinant Selenoprotein Glutathione Peroxidase 4 (GPX4) (AID 1845192); note: nearly all actives have a fitted effect of over 65% in size; for activity change, negative = inhibition: series mostly up to about 50 µM
# Sequence of Phospholipid hydroperoxide glutathione peroxidase GPX4 (Homo sapiens) (P36969 whole entry, looked up): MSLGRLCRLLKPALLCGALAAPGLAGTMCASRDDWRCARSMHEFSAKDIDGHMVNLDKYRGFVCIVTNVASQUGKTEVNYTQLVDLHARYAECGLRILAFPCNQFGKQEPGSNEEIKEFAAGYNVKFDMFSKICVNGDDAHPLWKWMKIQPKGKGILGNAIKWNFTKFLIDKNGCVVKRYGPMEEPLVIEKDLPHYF
# In short: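 qHTS, GR-coupled: GPX4 200 nM + cpd 30 min RT → GSH 1 mM, NADPH 0.5 mM, GR 100 nM → CHP 0.5 mM start; fluor 340/450 at t0 and t15 min; no-enzyme wells as control.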
# [3] = Primary fluorescence-based thiol-reactive (MSTI) qHTS assay for identification of artifact compounds. (AID 1845221); note: nearly all actives have a fitted effect of over 65% in size; note: potency is the fitted concentration of half-maximal effect;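 for activity change, negative = thiol reactive: series mostly up to about 54 µM; thiol-reactive compounds lower the probe fluorescence signal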
# In short: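 Probe: MSTI 4 uM, PBS pH 7.4, 2% DMSO. Incubation 1 h, RT, light-protected. Readout fluorescence 525/598 nm.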
# [4] = tested on: Nanoluciferase (engineered Oplophorus gracilirostris luciferase); experiment: Primary Nanoluciferase (NLuc) qHTS assay for identification of artifact compounds. (AID 1845222);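 note: NLuc secreted into diluted conditioned medium of S16 cells; series mostly up to about 54 µM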
# In short: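 Using secreted nanoluciferase in S16 culture medium (0.22 um filtered, 1:55 dilution), compounds were preincubated 15 min at RT. Signal was generated with Nano-Glo reagent (1:100) over 5 min.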
# [5] = target: Luciferin 4-monooxygenase (Photinus pyralis) (UniProt P08659); experiment: Primary firefly luciferase (FLuc) qHTS assay for identification of artifact compounds. (AID 1845220); note: nearly all actives have a fitted effect of over 60% in size; for activity change, negative = inhibition: series mostly up to about 54 µM
# In short: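 In this counter-screen for luciferase artifacts, test compounds met substrate (10 uM each luciferin and ATP) before 10 nM enzyme started the reaction. Light output was measured 5 min later.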
compound,measurement,setting,value
O=C(N[C@H](Cc1ccccc1)C(=O)O)c1sc2cc(F)ccc2c1Cl,Potency,[1],inactive
same,Potency,[2],inactive
same,Potency,[3],inactive
NC[C@@H]1O[C@@H](O[C@@H]2[C@@H](O[C@@H]3O[C@H](CO)[C@@H](O)[C@H]3O)[C@H](O)[C@@H](N)C[C@H]2N)[C@@H](N)[C@H](O)[C@H]1O,Potency,[1],inactive
same,Potency,[2],inactive
same,"activity change, negative = thiol reactive",[3],-13.5% [at 11.5 µM]
same,"activity, negative = inhibition",[4],0% [at 11.6 µM]
CCC12CCCN3CCc4c(n(c5ccccc45)C(O)C1)C32 (stereo unspecified),Potency,[1],inactive
same,Potency,[2],inactive
same,Potency,[5],inactive
same,Potency,[4],inactive
Nc1ncnc2c1ncn2[C@H]1O[C@@H](C(=O)N2CCN(CC(=O)Nc3cccc4c3CNC4=O)CC2)[C@H](O)[C@@H]1O,Potency,[1],inactive
same,Potency,[2],inactive
same,Potency,[3],inactive
same,Potency,[4],inactive
O=C(Nc1ccccc1)Nc1ccc(-c2ccc(C(=O)C3CCCC3C(=O)O)cc2)cc1 (stereo unspecified),Potency,[1],inactive
same,Potency,[2],inactive
same,Potency,[3],inactive
C=C1CCC2C(C)(C)CCC[C@]2(C)[C@H]1CC/C(C)=C/C(=O)O (stereo partly specified),Potency,[1],inactive
same,Potency,[2],inactive
same,Potency,[3],inactive
same,Potency,[4],inactive
CC1C2=CC(=O)OC2(O)CC2C1C(OC(=O)c1ccccc1)C(OC(=O)c1ccccc1)C1(O)C2(C)CCC(O)C1(C)C(=O)O (stereo unspecified),Potency,[1],inactive
same,Potency,[2],inactive
same,Potency,[5],inactive
same,Potency,[4],inactive
CC(C)CC(=O)NCCn1cc(C(=O)O)c(=O)cc1C(O)c1ccccc1 (stereo unspecified),Potency,[1],inactive
same,Potency,[2],inactive
same,Potency,[5],inactive
same,Potency,[4],inactive
CC(C)C(NC(=O)c1ccc(O)cc1)C(=O)N1CCCC1C(=O)Nc1c(O)cccc1C(=O)O (stereo unspecified),Potency,[1],inactive
same,Potency,[2],inactive
same,Potency,[5],inactive
same,Potency,[4],inactive
C=CC(C)(O)C1CC2C3(C)CCCC(C)(C)C3C(O)C(O)C2(C)O1 (stereo unspecified),Potency,[1],inactive
same,Potency,[2],inactive
same,Potency,[3],inactive
same,Potency,[4],inactive
N=C(N)c1ccc2nc(-c3cc(CC(=O)NC(CC(=O)O)C(=O)O)cc(-c4cc(S(N)(=O)=O)ccc4O)c3O)[nH]c2c1 (stereo unspecified),Potency,[1],inactive
same,Potency,[2],inactive
same,Potency,[3],2.12 µM (active)
same,Potency,[4],inactive
CC1(C)Oc2ncnc(N)c2N=C1c1ccc(C2CCC(CC(=O)O)CC2)cc1 (stereo unspecified),Potency,[1],inactive
same,Potency,[2],inactive
same,Potency,[3],inactive
same,Potency,[4],inactive
C=CC(C)(CCC=C(C)C)O[C@@H]1O[C@H](CO)[C@@H](O)[C@H](O)[C@H]1O (stereo partly specified),Potency,[1],inactive
same,Potency,[2],inactive
same,Potency,[3],inactive
same,Potency,[4],inactive
C/C=C1/CC2C(=O)Nc3cc(O)c(OC)cc3C(=O)N2C1 (stereo unspecified),Potency,[1],inactive
same,Potency,[2],inactive
same,Potency,[3],13.1 µM (active)
same,Potency,[4],inactive
COc1c(O[C@@H]2O[C@H](CO)[C@@H](O)[C@H](O)[C@H]2O)c(CCC(=O)O)cc2ccoc12,Potency,[1],inactive
same,Potency,[2],inactive
same,Potency,[4],inactive
COC(=O)[C@@H](NC(=O)[C@H](CC(C)C)NC(=O)N(Cc1ccccc1)C[C@@H](O)[C@H](Cc1ccccc1)NC(=O)OC(C)(C)C)C(C)C,Potency,[1],inactive
same,Potency,[2],inactive
same,"activity, negative = inhibition",[4],-4.83% [at 11.6 µM]
O=C(OCC1OC(Oc2ccc(O)cc2COC(=O)C2(O)C(O)CCC(=O)C2OC(=O)C2C=CCC2)C(OC(=O)C2C=CCC2)C(O)C1O)C1C=CCC1 (stereo unspecified),Potency,[1],inactive
same,Potency,[2],inactive
same,Potency,[3],inactive
same,Potency,[4],inactive
COC(=O)c1c(CC=C(C)C)c(OC2OC(CO)C(O)C(O)C2O)c2ccccc2c1OC1OC(CO)C(O)C(O)C1O (stereo unspecified),Potency,[1],inactive
same,Potency,[2],inactive
same,Potency,[4],inactive
CCOC(=O)c1ccc(NC2CCCCC2)c(N)c1,Potency,[1],inactive
same,Potency,[2],inactive
same,Potency,[4],inactive
COC(=O)C(Cc1ccccc1)NC(=O)c1ccccc1 (stereo unspecified),Potency,[1],inactive
same,Potency,[2],inactive
same,Potency,[3],inactive
same,Potency,[4],inactive
C/C=C(\C)C(=O)OC1CC2C(CC=C3CC(OC4CC(OC)C(OC5CC(OC)C(OC6CC(OC)C(OC7CC(OC)C(OC8CC(OC)C(OC9OC(CO)C(O)C(O)C9O)C(C)O8)C(C)O7)C(C)O6)C(C)O5)C(C)O4)CCC32C)C2(O)CCC(C(C)=O)C12C (stereo unspecified),Potency,[1],inactive
same,"activity change, negative = inhibition",[5],2.55% [at 11.6 µM]
same,"activity change, negative = thiol reactive",[3],7.96% [at 11.5 µM]
same,"activity, negative = inhibition",[4],4.2% [at 11.6 µM]
CCCC(C(=O)O)c1c(C)nc2ccc(Cl)cc2c1-c1ccccc1 (stereo unspecified),Potency,[1],inactive
same,Potency,[2],inactive
same,Potency,[3],inactive
same,Potency,[4],inactive
CC(=O)OC1CC(=O)C2(C)C3CC4=C(OC(C)CC4=O)OC3(C)CCC2C1(C)C (stereo unspecified),Potency,[1],inactive
same,Potency,[5],inactive
same,Potency,[3],11.6 µM (active)
same,Potency,[4],inactive
Cc1oc2nc3c(c(NC(=O)CN4CCCC4=O)c2c1C)CCCC3,Potency,[1],inactive
same,Potency,[5],inactive
same,Potency,[3],inactive
same,Potency,[4],inactive
COc1ccc(-c2ccn(CC[C@](C)(C(=O)NO)S(C)(=O)=O)c(=O)c2)c(F)c1,Potency,[1],inactive
same,Potency,[2],inactive
same,Potency,[4],inactive
CC1(C)CC[C@]2(C(=O)O)CC[C@]3(C)C(=CCC4[C@@]5(C)CC[C@H](O[C@@H]6O[C@H](C(=O)O)[C@@H](O)[C@H](O)[C@H]6O)C(C)(C)C5CC[C@]43C)C2C1 (stereo partly specified),Potency,[1],inactive
same,Potency,[5],inactive
same,Potency,[3],inactive
